Source: PubChem BioAssay (National Center for Advancing Translational Sciences (NCATS))
HepG2 tox = counter-screen for TGF-b inhibitors: cytotoxicity in HepG2 cells; HepG2 CAGA-GFP viability, ATP luminescence, 18 h; hit rate 0.76% among 410,000; AID 588856; Potency, µM (series often up to 46.1 µM), for inactives: top-dose activity change, negative = cytotoxicity, actives largely listed as cytotoxic; note: potency is the fitted concentration of half-maximal effect
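HepG2 CAGA-GFP cells (1000/well, DMEM with 1% FBS) received compound, then TGF-beta at 500 pg/mL final, and were incubated 18 hours at 37 degrees C. Viability was read by CellTiter-Glo luminescence. Media-only wells were set as complete cell-killing and DMSO as no toxicity.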
TDP1 cell noCPT = qHTS for Inhibitors of human tyrosyl-DNA phosphodiesterase 1 (TDP1): qHTS in cells in absence of CPT | Potency, µM (highest dose often 46.2 µM), for inactives: top-dose activity change, negative = growth inhibition, actives largely listed as inhibitors | AID 686978, 2013 | DT40 Tdp1-/- hTDP1 cells, no CPT, ATP luminescence, 48 h | hit rate 15% among 420,000; note: potency is the fitted concentration of half-maximal effect; % is set by controls: 0 for no effect and ±100 for the full control effect; nearly all actives have a fitted effect of over 55% in size
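Cells were dispensed at 400 per well, compounds added by pin tool, plates incubated ≥48 hr at 37 °C, then CellTiter-Glo added for 30 min at room temperature before luminescence reading. Line: DT40 Tdp1-/- complemented with hTDP1; camptothecin omitted.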
TGFb SMAD3 inh = TGF-b pathway inhibition | hit rate 1.2% among 410,000 | Potency, µM (titrated, usually from 46.1 µM), for the others: at the highest dose activity, negative = inhibition, most hits filed as inhibitors | HepG2 CAGA-GFP TGF-b/SMAD3 reporter, GFP fluorescence, 18 h; TGF-beta stimulated, 500 pg/mL final | AID 588855; note: potency is the fitted concentration of half-maximal effect; % is set by controls: 0 for no effect and ±100 for the full control effect; nearly all actives have a fitted effect of over 65% in size
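Inhibition was scored as loss of TGF-beta-induced (500 pg/mL final, 18 hours, 37 degrees C) GFP in HEPG2 cells carrying a CAGA-GFP reporter, in DMEM with 1% FBS. Well GFP was summed per cell; Activity was normalised to unstimulated and stimulated DMSO wells, then concentration-response fitting.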
IL1B secr inh = blocks inflammasome-driven IL-1 beta release. THP-1 LPS/ATP IL-1B secretion, AlphaLISA, 16 h; stronger effect = lower value. activity change, % at 57.5 µM. hit rate 4.7% among 360,000. AID 743279; in the data active = activity change below about -50%; inconclusive = mostly about -30% to -49%; note: % is set by controls: 0 for no effect and ±100 for the full control effect
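THP-1 cells pretreated 1 hr with compounds (up to 57.5 uM final), then stimulated with LPS (250 ng/mL final) plus ATP (1.25 mM final); secreted IL-1B measured by AlphaLISA after 16 hr, decreased signal indicating inhibition.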
TDP1 inh = inhibitors of human tyrosyl-DNA phosphodiesterase TDP1; Q9NUW8; recombinant TDP1, AlphaScreen DNA substrate cleavage; Potency, µM (doses to about 130 µM), for inactives: at the highest dose activity change, negative = inhibition, hits mostly inhibitors; hit rate 0.28% among 350,000; AID 485290; note: potency is the fitted concentration of half-maximal effect; % is set by controls: 0 for no effect and ±100 for the full control effect; nearly all actives have a fitted effect of over 40% in size
Target sequence (Q9NUW8 whole entry, looked up): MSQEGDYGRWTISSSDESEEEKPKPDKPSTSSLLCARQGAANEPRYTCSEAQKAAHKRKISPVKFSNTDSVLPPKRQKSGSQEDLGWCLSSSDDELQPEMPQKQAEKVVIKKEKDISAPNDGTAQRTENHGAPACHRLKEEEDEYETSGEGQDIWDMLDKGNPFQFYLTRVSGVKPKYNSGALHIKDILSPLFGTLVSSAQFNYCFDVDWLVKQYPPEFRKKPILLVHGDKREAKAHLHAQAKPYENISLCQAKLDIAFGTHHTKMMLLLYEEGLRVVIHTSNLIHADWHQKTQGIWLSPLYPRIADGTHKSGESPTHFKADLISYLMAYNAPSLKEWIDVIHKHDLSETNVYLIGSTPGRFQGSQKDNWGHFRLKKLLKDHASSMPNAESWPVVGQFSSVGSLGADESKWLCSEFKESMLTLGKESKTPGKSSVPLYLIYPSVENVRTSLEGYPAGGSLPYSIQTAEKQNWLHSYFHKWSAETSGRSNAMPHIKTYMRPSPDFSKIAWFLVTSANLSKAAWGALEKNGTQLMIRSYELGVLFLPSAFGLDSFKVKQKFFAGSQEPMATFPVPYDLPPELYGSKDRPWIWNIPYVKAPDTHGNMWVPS
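Here, a 5' biotin and 3' phosphotyrosine-FITC DNA oligonucleotide reports Tdp1 activity: intact substrate bridges AlphaScreen beads, while cleavage leaves a 3' phosphate and drops signal. All incubations at room temperature.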
DT40 TDP1 CPT = growth inhibition of DT40 Tdp1-/-;hTDP1 cells with camptothecin (screen for TDP1 inhibitors); chicken DT40 Tdp1-/-;hTDP1 cells + 20 nM CPT, ATP luminescence, 48 h; Potency, µM (series often up to 46.2 µM), for inactives: top-dose activity change, negative = growth inhibition, hits mostly inhibitors; hit rate 12% among 420,000; AID 686979; note: potency is the fitted concentration of half-maximal effect; % is set by controls: 0 for no effect and ±100 for the full control effect; nearly all actives have a fitted effect of over 55% in size
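Chicken DT40 Tdp1-/- cells stably complemented with human TDP1 were seeded at 400 cells/well in medium containing 20 nM camptothecin, exposed to pin-transferred compounds, and grown at 37 °C for at least 48 hr. Viability was read as ATP luminescence.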
* = called active by the depositor; ? = inconclusive; · = no result given; [ ] = remark or other dose. Only some compounds are listed: those with a hit (about 18% of all), similar ones and a draw of the others. Unless noted, calls come from the whole dose curve; as a rule, active = well fitted curve in the direction sought with a large enough effect; inconclusive = small, poorly fitted or top-dose-only effect, or another doubt; inactive = no such curve, though single readings can be large; an effect the other way counts as inactive or inconclusive.

SMILES	HepG2 tox	TDP1 cell noCPT	TGFb SMAD3 inh	IL1B secr inh	TDP1 inh	DT40 TDP1 CPT
Cc1cc(C)c(C)c(S(=O)(=O)N(C)C2CCN(C)CC2)c1C	-14%	16µM*	6%	-18	·	23µM*
Nc1cnccn1	0%	-1%	-17%	·	·	-3%
CCCCn1c(CCl)nc2cc(S(=O)(=O)N3CCOCC3)ccc21	-8%	6.5µM*	-12%	·	2%	4.6µM*
O=C(CCl)N1CCN(S(=O)(=O)Cc2ccccc2)CC1	-97%	4.6µM*	?	-100*	1%	18µM*
Cn1c(CN2CCCCC2)nc2cc(NC(=O)c3cccc(Br)c3)ccc21	-32%	?	-17%	-78*	5%	?
CC1(C)N([O-])C2=C(CCCC2)[N+]1=O	5%	-1%	-1%	17	-8%	3%
COc1cccc(S(=O)(=O)N(C)C[C@H]2OCc3cnnn3CCCC(=O)N([C@@H](C)CO)C[C@@H]2C)c1	6%	?	-3%	18	·	1%
COc1cccc(-c2ccc3ncnc(NCc4cc(C)cs4)c3c2)c1	-36%	·	-21%	·	2%	·
COc1cc(/C=C2\C(=O)N(CCC#N)N=C2C)ccc1OCC(=O)Nc1ccccc1	-32%	?	?	-61*	10%	?
O=C(NCCCN1CCOCC1)c1ccc(Cl)cc1	·	-18%	·	·	0%	12%
COc1ccc(N2C(=O)CC(S/C(N)=N/N=C/c3ccnc4ccccc34)C2=O)cc1 (configuration not stated)	·	·	·	·	0%	·
Cc1ccc(Sc2ncnc(N)c2[N+](=O)[O-])cc1	-8%	?	4%	-27	-5%	-26%
Cc1cccc(NC(=O)c2cc3c([nH]c2=O)CC(c2ccccc2)CC3=O)c1 (configuration not stated)	-24%	-19%	-8%	·	4%	-29%
O=C(CC(SCCO)c1ccc(F)cc1)c1ccco1 (configuration not stated)	-11%	16µM*	0%	-27	-4%	18µM*
CCOC(=O)N1CCN(CC(O)COc2cc(C)cc(C)c2)CC1 (configuration not stated)	-6%	-9%	2%	-8	·	16%
Cc1nc(NC(=O)c2ccccc2)sc1-c1csc(NCCc2ccccc2)n1	-36%	16µM*	7%	2	3%	23µM*
O=C(CSc1nc2c(oc3ccccc32)c(=O)n1-c1ccccc1)Nc1ccc(F)c(Cl)c1	6%	13µM*	?	·	-1%	?
N#Cc1ccccc1NC(=O)C(=O)NCC(c1cccnc1)N1CCc2ccccc21 (configuration not stated)	-9%	16µM*	?	·	4%	21µM*
O=[N+]([O-])c1c(C(Cl)Cl)nn(-c2ccccc2)c1N1CCCC1	-33%	?	?	-25	11%	21µM*
CC(C)(C)c1ccc(-n2ncc3c2CCCC3NC(=O)CCN2CCCO2)cc1 (configuration not stated)	-18%	?	-8%	38	5%	23µM*
O=C(COc1ccc(S(=O)(=O)NC2CCCCC2)cc1Cl)Nc1ccc2c(c1)OCO2	0%	?	?	-59*	2%	?
CCOc1ccccc1NC(=O)CSc1nccn1-c1cccc(C)c1	-33%	18µM*	-6%	·	10%	21µM*
COc1cccc(CNc2nc3cc(C(C)=C(C)C)sc3c(=O)n2C)c1	-19%	?	?	-5	·	18µM*
CCOC(=O)/C(=C\c1ccccc1)C(=O)CCN1CCOCC1	6%	1.5µM*	9%	-1	·	1.6µM*
CC(C)c1ccc(NC(=O)c2ccc(F)c(S(=O)(=O)N3CCN(c4ccccc4F)CC3)c2)cc1	-13%	?	0%	·	8%	-11%
SMILES	HepG2 tox	TDP1 cell noCPT	TGFb SMAD3 inh	IL1B secr inh	TDP1 inh	DT40 TDP1 CPT
N#Cc1nc(N(c2ccccc2)c2ccccc2)nc(-n2cccc2)n1	0%	3.5µM*	?	·	3%	7.1µM*
Cc1nc2sc(-c3ccccc3)nn2c(=O)c1Br	-34%	?	-22%	1	3%	23µM*
O=C(Cc1ccc(Cl)cc1)N/N=C1\CCCc2ccccc21	-84%	23µM*	?	20	2%	?
Cc1ccc(OCc2nnc(SCC(=O)Nc3cccc4ccccc34)n2-c2ccccc2)cc1	-15%	?	-4%	-26	-1%	?
CCOc1ccc(Br)cc1/C=N/O	-2%	-10%	-26%	-10	-1%	1%
O=C(C1CCCN(S(=O)(=O)c2ccccc2)C1)N1CCCc2ccccc21 (configuration not stated)	-7%	18µM*	-18%	23	-5%	?
COc1ccccc1N=C1NC(=O)/C(=C/c2ccc(N(C)C)cc2)S1	-8%	1.8µM*	68%	4	8%	2.1µM*
CCC(C)c1ccccc1N1CC(C(=O)Nc2ccc(N3CCOCC3)cc2)CC1=O (configuration not stated)	-8%	-7%	-2%	-9	2%[56.1 µM]	-13%
COc1cccc(C2CCCN2Cc2nc(-c3cnccn3)no2)c1 (configuration not stated)	-1%	-17%	1%	-6	6%	1%
O=C(Cn1cnc2ccccc21)Nc1cccc(S(=O)(=O)N2CCCC2)c1	-2%	4.1µM*	-7%	-13	1%	5.8µM*
CCOc1ccc(C(=O)/C=C/c2cn(CN3CCN(C)CC3)c3ccccc23)cc1	-37%	?	?	-21	-3%	-20%
CNC1=CN(O)C(c2ccccc2)=c2cc(Cl)ccc2=N1	·	·	·	·	6%	·
CCOCCn1c(CN2CCc3ccccc3C2)nc2c1c(=O)n(C)c(=O)n2C	-23%	10µM*	10%	61	3%	23µM*
CSc1ncccc1C(=O)NCC1Cc2cc(-c3cnccn3)ccc2O1 (configuration not stated)	·	-28%	·	·	·	-16%[9.04 µM]
CCOC(=O)Cc1csc(NC(=O)CSc2nc(=O)[nH]c3c2CCCC3)n1	-9%	?	-15%	-4	1%	5%
COCCN(Cc1ccccc1)C(=O)c1ccc(C(=O)c2ccccc2)cc1	35%	?	24%	5	0%	?
S=C(NCc1ccncc1)Nc1ccccc1	-2%	?	5%	-1	-8%	2%
Nc1nc(SCc2ccccc2)c2ncn(C3CCCO3)c2n1 (configuration not stated)	-13%	?	-1%	-10	·	?
